Data reported in the supplement of paper PMC9694430.
Where a name gives a salt, the structure may show the parent alone.

How the values were obtained:
Assay in all cases: thermal shift delta Tm vs DMSO control; higher = stronger stabilization (binding)
Details in all cases: 12.5 µM; protein concentration 2 µM
LOC_OS04G57630-cb004 = test system: LOC_OS04G57630-cb004
Summary of the method: (§1)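 Purified, E. coli-expressed rice kinase domain constructs were tested by differential scanning fluorimetry in 96-well plates: 19.5 μl of 2 μM kinase in 100 mM potassium phosphate pH 7.5, 150 mM NaCl, 10% glycerol, 5 × SYPRO Orange, plus compound in DMSO. Fluorescence was read from 25°C to 95°C at 0.05°C/s. Melting temperatures came from Boltzmann fits, and the shift is the triplicate mean relative to protein with DMSO alone.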

LOC_OS05G07850-cb002 = test system: LOC_OS05G07850-cb002
Summary of the method: as §1

LOC_OS05G16824-cb004 = test system: LOC_OS05G16824-cb004
Summary of the method: as §1

LOC_OS05G28520-cb001 = test system: LOC_OS05G28520-cb001
Summary of the method: as §1

LOC_OS05G30820-cb001 = test system: LOC_OS05G30820-cb001
Summary of the method: as §1

LOC_OS05G43570-cb004 = test system: LOC_OS05G43570-cb004
Summary of the method: as §1

LOC_OS06G16330-cb003 = test system: LOC_OS06G16330-cb003
Summary of the method: as §1

LOC_OS06G22820-cb001 = test system: T1, LOC_OS06G22820-cb001
T1 sequence (whole entry): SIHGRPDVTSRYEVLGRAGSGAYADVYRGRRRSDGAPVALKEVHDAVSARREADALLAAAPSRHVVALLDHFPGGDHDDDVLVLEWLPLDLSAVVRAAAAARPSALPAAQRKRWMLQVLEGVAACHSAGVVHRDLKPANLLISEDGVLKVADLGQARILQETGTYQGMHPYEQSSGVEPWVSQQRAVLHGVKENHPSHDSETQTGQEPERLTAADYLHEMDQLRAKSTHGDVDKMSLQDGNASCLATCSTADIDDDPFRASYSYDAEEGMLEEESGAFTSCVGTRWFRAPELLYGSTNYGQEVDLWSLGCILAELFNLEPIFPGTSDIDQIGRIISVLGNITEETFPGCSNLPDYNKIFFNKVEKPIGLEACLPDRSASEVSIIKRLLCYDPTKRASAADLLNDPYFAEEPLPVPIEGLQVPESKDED
Summary of the method: as §1

LOC_OS07G06570-cb004 = test system: LOC_OS07G06570-cb004
Summary of the method: as §1

LOC_OS07G07230-cb001 = test system: LOC_OS07G07230-cb001
Summary of the method: as §1

Chain of LOC_OS06G16330-cb003 (as listed by the source): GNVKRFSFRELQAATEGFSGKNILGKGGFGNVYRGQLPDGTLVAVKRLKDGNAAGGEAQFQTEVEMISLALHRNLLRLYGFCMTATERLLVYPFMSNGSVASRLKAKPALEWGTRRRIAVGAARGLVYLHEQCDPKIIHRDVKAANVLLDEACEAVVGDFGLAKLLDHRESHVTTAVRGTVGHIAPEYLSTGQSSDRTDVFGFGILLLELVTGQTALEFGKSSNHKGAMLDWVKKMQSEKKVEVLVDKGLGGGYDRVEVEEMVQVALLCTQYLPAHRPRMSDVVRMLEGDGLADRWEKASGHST

| SMILES | thermal shift delta Tm (LOC_OS04G57630-cb004) [°C] | thermal shift delta Tm (LOC_OS05G07850-cb002) [°C] | thermal shift delta Tm (LOC_OS05G16824-cb004) [°C] | thermal shift delta Tm (LOC_OS05G28520-cb001) [°C] | thermal shift delta Tm (LOC_OS05G30820-cb001) [°C] | thermal shift delta Tm (LOC_OS05G43570-cb004) [°C] | thermal shift delta Tm (LOC_OS06G16330-cb003) [°C] | thermal shift delta Tm (LOC_OS06G22820-cb001) [°C] | thermal shift delta Tm (LOC_OS07G06570-cb004) [°C] | thermal shift delta Tm (LOC_OS07G07230-cb001) [°C] |
| --- | --- | --- | --- | --- | --- | --- | --- | --- | --- | --- |
| COc1cc2ncnc(Nc3cccc(Cl)c3)c2cc1OC [AG-1478 (Tyrphostin AG-1478)] | 0.54 | 10.9 | 0.02 | 0.3 | 0.62 | 0.52 | 5.45 | 0.8 | 0.35 | 0.01 |
| COc1cc(Nc2c(C#N)cnc3cc(OCCCN4CCN(C)CC4)c(OC)cc23)c(Cl)cc1Cl [Bosutinib (SKI-606)] | -0.3 | 0.13 | -0.71 | 0.48 | 0.5 | 0.48 | -0.26 | 0.74 | 0.61 | 0.26 |
| O=C(Nc1ccc(-c2ccnc(Nc3ccc(N4CCOCC4)cc3)n2)cc1)C1CCCN1 (stereo not given) | 0.39 | 8.89 | -1.75 | 0.58 | 0.48 | 0.34 | 2.94 | 0.34 | 1.36 | 0.39 |
| NC[C@@](O)(c1ccc(Cl)cc1)c1ccc(-c2cn[nH]c2)cc1 | 0.11 | 1.75 | 0.67 | 0.5 | 0.47 | 2.11 | 0.77 | 0.65 | 0.91 | 0.04 |
| CO[C@@H](C(=O)N1Cc2[nH]nc(NC(=O)c3ccc(N4CCN(C)CC4)cc3)c2C1)c1ccccc1 | 2.02 | 6.58 | 5.14 | 0.31 | 0.48 | 0.25 | 7.87 | 2.69 | 0.66 | 0 |
| COc1ccc(C(=O)Nc2sc3c(c2C(N)=O)CCCC3)cc1OC | 0.24 | 5.8 | -1.08 | 0.65 | 0.5 | 0.59 | 5.12 | 0.46 | 1.73 | 0.5 |
| CC(C)(CCCCCC(O)CCCCCC(C)(C)C(=O)O)C(=O)O | 0.04 | 0.87 | 0.14 | 0.47 | 0.38 | 0.54 | -0.14 | 0.48 | 0.64 | -0.4 |
| CCCCCCCCCC(=O)CC(O)S(=O)(=O)O (stereo not given) [Sodium Houttuyfonate] | 0.61 | 0.71 | -0.1 | 0.13 | 0.21 | 0.52 | -8.96 | -0.11 | 0.7 | 0.34 |
| CO[C@H]1C[C@@H]2CC[C@@H](C)[C@@](O)(O2)C(=O)C(=O)N2CCCC[C@H]2C(=O)O[C@H]([C@H](C)C[C@@H]2CC[C@@H](OCCO)[C@H](OC)C2)CC(=O)[C@H](C)/C=C(\C)[C@@H](O)[C@@H](OC)C(=O)[C@H](C)C[C@H](C)/C=C/C=C/C=C/1C [Everolimus (RAD001)] | -0.03 | -0.04 | 1.13 | 0.62 | 0.41 | 0.57 | 0.13 | 1.04 | 0.88 | -1.46 |
| O=C1c2ccc(Nc3ccc(F)cc3F)cc2CCc2ccc(OC[C@H](O)CO)cc21 [Skepinone-L] | -0.62 | 1.02 | -0.73 | 0.27 | 0.6 | 0.4 | -0.23 | 0.53 | 0.41 | -0.05 |
| FC(F)c1nc2ccccc2n1-c1nc(N2CCOCC2)nc(N2CCOCC2)n1 | 0.39 | 0.04 | 1.24 | 0.54 | 0.54 | 0.5 | 0.49 | 0.93 | 0.84 | 0.3 |
| CNC(=O)c1cccc(-c2ccc3c(N4CCOC[C@@H]4C)nc(N4CCOC[C@@H]4C)nc3n2)c1 [Vistusertib (AZD2014)] | -0.14 | 0.07 | -6.13 | -0.26 | 0.67 | 0.5 | 0.19 | 0.59 | 0.64 | 0.29 |
| CC(=O)O/N=C1/C(c2c(O)[nH]c3cc(Br)ccc23)=Nc2ccccc21 [BIO-acetoxime] | 0.24 | 7.48 | 4.45 | -0.58 | 1.03 | -0.53 | 2.52 | -0.05 | 0 | 0.92 |
| CCn1c(N)c(C(=O)NC)c(=O)c2ccc(C#CC(C)(O)COC)nc21 (stereo not given) | 0.45 | 5.21 | 3.79 | 0.37 | 0.73 | 0.13 | 0.51 | 0.3 | 1.2 | -0.09 |
| CCNC(=O)C#Cc1ccc2c(C(=Nc3ccc(CN(C)C)cc3)c3ccccc3)c(O)[nH]c2c1 | 2.92 | 5.17 | 8.59 | 0.18 | 0.42 | 0.36 | 1.85 | 0.09 | 0.62 | -0.34 |
| CCS(=O)(=O)Nc1ccc2c(c1)/C(=C(/Nc1ccc(CN3CCCCC3)cc1)c1ccccc1)C(=O)N2 [Hesperadin] | 7.62 | 11.8 | 16.8 | -0.02 | 2.48 | 0.56 | 13.1 | 0.6 | 0.84 | -0.17 |
| O=C(Nc1cccnc1)c1cc(-c2ccnc(F)c2)ccc1OCc1ccccc1 | 0.47 | 4.72 | 1.19 | 0.34 | 0.36 | -0.18 | -0.02 | 0.4 | 0.99 | 0.03 |
| Cc1ccc(NC(=O)c2ccc(CN3CCN(C)CC3)cc2)cc1Nc1nccc(-c2cccnc2)n1 [Imatinib Mesylate (STI571)] | 0.35 | 2.65 | 0.21 | 0.58 | 0.32 | 0.49 | 0.2 | 0.68 | 1.07 | 0.85 |
| CC(C)NC[C@@H](C(=O)N1CCN(c2ncnc3c2[C@H](C)C[C@H]3O)CC1)c1ccc(Cl)cc1 [Ipatasertib (GDC-0068)] | -0.05 | 0.18 | -3.22 | 0.5 | 0.46 | 0.17 | -0.53 | 0.38 | 1.25 | 0.21 |
| CN1CCN(Cc2ccc(NC(=O)Nc3ccc(Oc4ccnc(N)n4)cc3)cc2C(F)(F)F)CC1 | 6.19 | 11.9 | -5.04 | 0.9 | 0.74 | 1.72 | 5.38 | 0.66 | 0.91 | -1.04 |
| C=CC(=O)Nc1cccc(Nc2nc(Nc3ccc(Oc4ccnc(C(=O)NC)c4)cc3)ncc2F)c1 | 1.31 | 11 | 6.27 | 0.89 | 0.57 | 0.22 | 6.48 | 0.38 | 0.89 | 1.49 |
